Screening results (PubChem)
Compounds with a hit are over-represented: about 1.7% of the library has one in this group of screens.
IL1B cytotox: cytotoxicity in IL-1B stimulated HUVEC, primary screen, cytotoxicity control for IL-1B NFkB translocation project, imaging, Hoechst nuclear count, IL-1B stimulus. HUVEC cell count loss. cell count reduction, % at 2 µM. actives 0.41% (n = 94,000);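 active = cell count reduction more than 3 SD above the screen-wide mean, cut at about 70% in these data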;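 note: normalized per plate to untreated control cells as the no-loss baseline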
VCAM1 TNFa inh: inhibitors of TNFa-induced VCAM1 expression, primary screen, imaging, HUVEC, TNFa stimulus, immunofluorescence; HUVEC TNFa-induced VCAM-1 immunofluorescence, high-content imaging; inhibition, % at 2 µM; actives 0.48% (n = 95,000); AID 802, 2007;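 active = inhibition above the batch mean plus 3 SD, with images confirmed as a hit by eye, cut at about 37% in these data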;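 note: 0% = TNF-stimulated DMSO wells and 100% = unstimulated control wells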
E-sel TNF inh: E-selectin induction blockers in HUVEC – imaging, immunofluorescence, high content, primary screen. inhibition, % at 2 µM. HUVEC TNFa-induced E-selectin immunofluorescence. AID 1246, 2008. actives 0.71% (n = 120,000);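 active = inhibition above the batch mean plus 3 SD, and confirmed as a hit on visual image review, cut at about 43% in these data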;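 note: 0% = TNF-stimulated DMSO wells and 100% = unstimulated control wells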
IL1B NFkB pot: enhancers of NFkB p65 translocation in HUVEC – imaging, IL-1B stimulus, high-content imaging, primary screen; actives 0.3% (n = 94,000); activation, % at 2 µM; HUVEC IL-1B NFkB p65 nuclear translocation imaging;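 active = activation above 40%, about the mean plus 3 SD, also judged a hit on visual image review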;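 note: percent activation is computed from the nuclear over cytoplasmic p65 intensity ratio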
IL1B NFkB inh: inhibitors of IL-1B driven NFkB p65 nuclear import, primary screen, imaging, HUVEC, IL-1B stimulus, high-content imaging; HUVEC IL-1B NFkB p65 nuclear translocation imaging; inhibition, % at 2 µM; actives 0.43% (n = 94,000); AID 796, 2007;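 active = inhibition above about 30% together with a positive call from visual inspection of the well image, limit read from the data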;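 note: nuclear over cytoplasmic p65 intensity ratio measured by imaging; 0% = IL-1B stimulated DMSO wells and 100% = unstimulated DMSO wells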
TNFa cytotox: cytotoxicity in TNFa-stimulated HUVEC, primary screen, cytotoxicity control for VCAM1 expression modulator project, imaging, Hoechst nuclei count | HUVEC TNFalpha-stimulated, Hoechst cell count | cell count reduction, % at 2 µM | actives 0.17% (n = 93,000) | AID 848, 2007;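 active = cell count reduction exceeding the screen mean by over 5 SD, scaled to untreated wells per plate, cut at about 78% in these data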;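 note: cells counted after 24 h of TNF alpha exposure following the 1 h pretreatment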
Starred values were filed as active, the others as inactive.

CCN1c2ccccc2-c2nc3ccccc3n2C1c1ccncc1 (stereo not drawn) was read as IL1B cytotox -2, VCAM1 TNFa inh 7, E-sel TNF inh 1, IL1B NFkB pot 10, IL1B NFkB inh -10 and TNFa cytotox -17.
`O=C(NCCc1ccncc1)C(F)(F)F` gave IL1B cytotox -40, VCAM1 TNFa inh 16, E-sel TNF inh 15, IL1B NFkB pot -72, IL1B NFkB inh 72* and TNFa cytotox -20.
For O=C(O)c1ccc(-c2ccccc2Cl)o1 the results were IL1B cytotox -11, E-sel TNF inh -21, IL1B NFkB pot 10 and IL1B NFkB inh -10.
Screening Nn1c(CN2CCCCC2)nc2ccccc2c1=O returned IL1B cytotox -9, VCAM1 TNFa inh 14, E-sel TNF inh 51*, IL1B NFkB pot 1, IL1B NFkB inh -1 and TNFa cytotox 0.
COc1ccc(S(=O)(=O)N(CC(=O)NCC2CCCO2)c2ccc(F)cc2)cc1OC (stereo not drawn) was read as IL1B cytotox -6, VCAM1 TNFa inh 10, E-sel TNF inh 15, IL1B NFkB pot 2, IL1B NFkB inh -2 and TNFa cytotox 18.
Screening CCOc1ccc(-c2nnc(Nc3ccc(OC)c(C(=O)N4CCCCC4)c3)c3ccccc23)cc1 returned E-sel TNF inh 24.
For Cn1c(=O)c2c(nc(SCC(=O)NC34CC5CC(CC(C5)C3)C4)n2C)n(C)c1=O the results were IL1B cytotox -11, VCAM1 TNFa inh 1, E-sel TNF inh 68*, IL1B NFkB pot 3, IL1B NFkB inh -3 and TNFa cytotox 14.
Screening CCOC(=O)C1CCCN(c2ncnc3c2cnn3-c2ccc(OC)cc2)C1 (stereo not drawn) returned IL1B cytotox -27, VCAM1 TNFa inh -19, IL1B NFkB pot -6, IL1B NFkB inh 6 and TNFa cytotox -39.
For O=S(=O)(c1ccc(Cl)cc1)N1c2ccccc2Oc2nc3ccccc3nc21 the results were IL1B cytotox 86*, VCAM1 TNFa inh 12, E-sel TNF inh -8, IL1B NFkB pot -97, IL1B NFkB inh 97* and TNFa cytotox 0.
Screening CCN(C(=O)Cn1cnc2cc([N+](=O)[O-])ccc2c1=O)C1CCS(=O)(=O)C1 (stereo not drawn) returned E-sel TNF inh -4.
For CCCn1c(SCC(=O)NCc2ccco2)nnc1C(C)C the results were IL1B cytotox 18, VCAM1 TNFa inh 84*, E-sel TNF inh -26, IL1B NFkB pot -2, IL1B NFkB inh 2 and TNFa cytotox 82*.
For Cc1ccc(CNCC(O)(c2ccccc2)c2ccc(Cl)cc2)cc1 (stereo not drawn) the results were E-sel TNF inh 67*.
`O=C(CN1CCN(Cc2ccccc2Cl)C1=O)NCc1ccco1` gave VCAM1 TNFa inh 4, E-sel TNF inh 64* and TNFa cytotox -23.
Screening c1csc(C(c2nnnn2C2CCCC2)N2CCOCC2)c1 (stereo not drawn) returned E-sel TNF inh -17.
O=S(=O)(/C(=C/c1ccc(C(F)(F)F)cc1)c1nc2ccccc2[nH]1)c1ccccc1 was read as E-sel TNF inh 99*.
For COCCCN1CN=C(Nc2nc3ccccc3o2)NC1 the results were E-sel TNF inh -36.
CC1=CC(C)(C)N(S(=O)(=O)c2ccc(C)cc2)c2cc(C)ccc21 was read as IL1B cytotox 28, VCAM1 TNFa inh 38*, E-sel TNF inh 16, IL1B NFkB pot 0, IL1B NFkB inh 0 and TNFa cytotox 58.
For CCOC(=O)C1C(c2cc(OC)c(O)c(OC)c2)NC(=S)NC1(O)C(F)(F)F (stereo not drawn) the results were E-sel TNF inh 72*.
Cc1ccc(-n2nc3c(c2NC(=O)c2ccc4c(c2)OCO4)CSC3)cc1 was read as IL1B cytotox 93*, VCAM1 TNFa inh 17, E-sel TNF inh 7, IL1B NFkB pot -97, IL1B NFkB inh 98* and TNFa cytotox -3.
`C=CCN=C1CCCc2c1[nH]c1ccc(C)cc21` gave E-sel TNF inh -36.
